# Screening results as filed in PubChem BioAssay.
# Sfp PPTase inh = qHTS Assay for Inhibitors of Bacillus subtilis Sfp phosphopantetheinyl transferase (PPTase); Potency, µM, for inactives: largest response in the series, negative = inhibition, actives largely listed as inhibitors; 310,000 tested, 3.5% active; 4'-phosphopantetheinyl transferase ffp (Bacillus subtilis), Q9F4F7; Biochemical Sfp PPTase activity, qHTS;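 further: the enzyme is Sfp with the accession as filed and its product quenches rhodamine fluorescence; potency means the concentration at half of the fitted maximal effect; 0% = enzyme reaction without inhibitor and -100% = no enzyme wells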
#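 With Hepes-Na pH 7.6 buffer containing 10 mM MgCl2, Sfp (15 nM) modified BHQ-2-YbbR (12.5 uM) using rhodamine-CoA (5 uM). Two reads 30 minutes apart at 525/598 nm yielded each well's rate.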
# VDR inhibitor = Inhibitors of the vitamin D receptor (VDR): qHTS; VDR-SRC2-3 peptide fluorescence polarization, 2 h; 400,000 tested, 0.93% active; Vitamin D3 receptor (Homo sapiens), P11473; AID 504847, 2011; Potency, µM, for the others: max response, negative = inhibition, most hits filed as inhibitors; further: potency means the concentration at half of the fitted maximal effect
# Target sequence (P11473 whole entry, looked up): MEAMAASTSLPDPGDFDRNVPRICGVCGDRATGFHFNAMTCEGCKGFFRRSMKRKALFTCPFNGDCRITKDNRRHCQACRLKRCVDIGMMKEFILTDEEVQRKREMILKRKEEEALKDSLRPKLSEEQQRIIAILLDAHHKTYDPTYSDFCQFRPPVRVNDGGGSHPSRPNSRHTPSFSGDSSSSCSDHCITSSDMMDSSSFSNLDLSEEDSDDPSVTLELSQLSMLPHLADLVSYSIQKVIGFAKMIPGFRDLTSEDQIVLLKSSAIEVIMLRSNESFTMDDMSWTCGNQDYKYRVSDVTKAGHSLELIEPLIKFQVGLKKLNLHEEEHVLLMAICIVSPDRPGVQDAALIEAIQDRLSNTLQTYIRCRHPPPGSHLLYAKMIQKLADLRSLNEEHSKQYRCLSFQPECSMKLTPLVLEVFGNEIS
#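 Fluorescence polarization assay of small-molecule disruption of VDR binding to coregulator peptide SRC2-3. Compounds and controls pin-transferred, then read after 2 h incubation at ambient room temperature.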
# PLK1 PBD block = qHTS for Inhibitors of PLK1-PDB (polo-like kinase 1 - polo-box domain): Primary Screen; Potency, µM, for inactives: max response, negative = inhibition, actives largely listed as inhibitors; Serine/threonine-protein kinase PLK1 (Homo sapiens), P53350; 360,000 tested, 2.8% active; Plk1 PBD binding of FITC phosphopeptide, fluorescence polarization; further: potency means the concentration at half of the fitted maximal effect; series mostly up to about 57 µM; nearly all actives have a fitted effect of over 65% in size
# CCT chaperon mod = High-Throughput Screening for Modulators of Cytosolic Chaperonin Activity; 360,000 tested, 0.3% active; purified chaperonin ATPase assay, HTRF ADP detection, 30 min; AID 651819, 2012; activity change, % (concentration not given with the values), hits read low; in the data active means activity change below about -30%
#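 TRiC (40 or 20 nM final, by batch activity) in 30 mM Tris pH 7.4, 100 mM KCl, 5 mM MgCl2, 1 mM DTT was treated with compound at 76 uM single dose, then 10 uM ATP, 30 min at 37 °C. ADP was read by HTRF Transcreener.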
# Mm-Cpn inhibitor = Inhibitors of TCP-1 ring complex (TRiC) of Methanococcus maripaludis (MmCpn): qHTS. 330,000 tested, 0.031% active. Potency, µM (titrated, usually from 76.9 µM), for inactives: at the top dose activity, negative = inhibition, usual class: inhibitors. purified Mm-Cpn ATPase, ADP Transcreener TR-FRET. AID 504842, 2011. Chaperonin Mm-Cpn (Methanococcus maripaludis); further: potency means the concentration at half of the fitted maximal effect; nearly all actives have a fitted effect of over 80% in size
#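 25 nM Mm-CPN + cpd, 10 min 37°C; + 10 uM ATP, 30 min 37°C; buffer 30 mM Tris pH 7.4, 100 mM KCl, 5 mM MgCl2, 1 mM DTT; Transcreener ADP HTRF detection 30 min RT.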
# G9a inh = qHTS Assay for Inhibitors of Histone Lysine Methyltransferase G9a | 350,000 tested, 8.8% active | AID 504332, 2011 | Histone-lysine N-methyltransferase EHMT2 (Homo sapiens), Q96KQ7 | G9a H3K9 monomethylation, AlphaScreen, 2 h | Potency, µM (doses to about 102 µM), without a hit: at the highest dose activity, negative = inhibition, actives largely listed as inhibitors; further: potency means the concentration at half of the fitted maximal effect; nearly all actives have a fitted effect of over 75% in size
# Target sequence (Q96KQ7 913-1193 limits assumed): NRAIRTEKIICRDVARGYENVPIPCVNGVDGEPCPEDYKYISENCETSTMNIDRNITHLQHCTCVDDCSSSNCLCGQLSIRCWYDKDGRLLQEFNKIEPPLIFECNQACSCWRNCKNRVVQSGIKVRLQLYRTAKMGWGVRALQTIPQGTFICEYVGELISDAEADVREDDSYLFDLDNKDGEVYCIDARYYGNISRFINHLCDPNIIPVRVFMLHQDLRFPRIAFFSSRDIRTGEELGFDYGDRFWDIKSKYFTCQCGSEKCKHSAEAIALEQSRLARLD
#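 AlphaScreen read-out: biotin-H3K9 peptide (500 nM) methylation by 20 nM enzyme with 20 uM SAM, 2 h at room temperature after 15 min compound preincubation; anti-monomethyl H3K9 antibody plus donor/acceptor beads, 10 min dark.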
# * hit, by the source's call; ? = inconclusive; · = not tested or not shown; [ ] = another dose, or the depositor's remark. An excerpt weighted towards active compounds, which were near 10% of everything screened. Unless noted, the call rests on the fitted dose curve; in most records, active means well fitted curve in the direction sought with a large enough effect; inconclusive means small, poorly fitted or top-dose-only effect, or another doubt; inactive means no such curve, though single readings can be large; an effect the other way counts as inactive or inconclusive. Unless noted, on the % scale 0 is the no-effect control and ±100 the full control effect.
SMILES,Sfp PPTase inh,VDR inhibitor,PLK1 PBD block,CCT chaperon mod,Mm-Cpn inhibitor,G9a inh
Cc1ccc2c(c1)C1C=CCC1C(C(=O)O)N2 (stereo not drawn),?,·,·,·,-4%,4µM*
CCOc1ccc(N=c2scc(-c3ccc(OC)cc3)n2CCO)cc1,-12%,-5%,-7%,-3,-11%,2.8µM*
CN(Cc1ccccc1)C(=O)NC1CCCCC1,-7%,18%,-4%,-1,4%,26%[59 µM]
O=S(=O)(NCc1ccccc1)c1ccc2[nH]c3c(c2c1)CCCCC3,·,9%,·,·,·,14µM*
O=C(N/N=C/c1ccc2ncccc2c1)c1cccc([N+](=O)[O-])c1,17%,-9%,-4%,-4,0%,79µM*
Cc1ccc(C)c(C(=O)CSc2n[nH]c(C)n2)c1,79µM*,?,?,0,-1%,7.1µM*
COc1ccc(COCC(O)CN2CCN(S(=O)(=O)c3ccc(C(C)C)cc3)CC2)cc1 (stereo not drawn),·,4%,0%,0,0%,?
Cc1ccc(C(=O)O)cc1N1C(=O)c2cccc3c([N+](=O)[O-])ccc(c23)C1=O,-19%,-14%,?,0,0%,25µM*
CCOC(=O)c1cnc2c(ccc3ccccc32)c1Nc1ccc(Cl)cc1,·,-7%,·,·,·,1%[59 µM]
O=C(Nc1ccc(Cl)cc1)C1CCN(c2nc3ccccc3nc2C(F)(F)F)CC1,·,-5%,·,·,·,11%[59 µM]
N#CCCN(C(=O)COC(=O)CNC(=O)c1cccs1)c1ccc(F)cc1,·,-6%,4%,-1,1%,-8%
COc1ccc(N2CCN(C3CCCN(C(=O)c4cccc(C)n4)C3)CC2)cc1 (stereo not drawn),9%,14%,0%,2,2%,50µM*
Nc1nn(-c2ccccc2)c(N)c1N=Nc1cccc(F)c1,3%,?,-9%,-1,-2%,20µM*
Cc1ccc2nc(SCC(=O)c3ccc4c(c3)OCO4)[nH]c2c1,45µM*,4%,-14%,1,-2%,?
CC(=O)Nc1cc(-c2cccc(C(=O)NCCN(C)C)c2)cn2c(-c3ccc(S(C)(=O)=O)cc3)cnc12,·,·,-15%,-2,·,·
Cc1cc(/C=N/O)c(C)n1-c1ccccc1,14%,-2%,-20%,0,1%,-6%[59 µM]
O=C(Nc1ccc(CN2CCOCC2)cc1)c1ccc(-c2cc(Cl)ccc2Cl)o1,3%,-1%,-5%,-3,-3%,-13%[59 µM]
N#Cc1cc(S(=O)(=O)c2ccc(Cl)cc2)c(N)[nH]c1=O,20%,-8%,6%,-1,?,50µM*
CCn1c(C(=O)N2CCC(C(=O)N3CCN(c4ccc(OC)cc4)CC3)CC2)cc2sccc21,·,-1%,·,·,·,?
CCc1cccc(CC)c1NC(=O)c1cccc(S(=O)(=O)N2CCN(C)CC2)c1,-22%,-18%,2%,1,0%,10µM*
COC(=O)[C@@H]1[C@@H]2C[C@H]3c4[nH]c5ccccc5c4CCN3C[C@@H]2CC[C@@H]1O,9%,3%,·,·,·,24%[59 µM]
COc1ccc(NC(=O)COC(=O)c2ccccc2SCC(=O)N2CCCC2)cc1,·,2%,-7%,0,1%,40µM*
CCOC(=O)c1cc(S(=O)(=O)Nc2cc(OC)ccc2OC)[nH]n1,·,13%,·,·,·,11µM*
Cc1nn(CC(=O)Nc2nnc(CC(=O)N3CCCC3)s2)c(=O)c2ccccc12,7%,-12%,-29%,-4,-2%,45µM*
Cc1ccc(CNC(=O)CN2CCC(C(N)=O)CC2)cc1,11%,-6%,-9%,-2,-1%,?
SMILES,Sfp PPTase inh,VDR inhibitor,PLK1 PBD block,CCT chaperon mod,Mm-Cpn inhibitor,G9a inh
O=C(CCl)Nc1nc(-c2ccco2)c(-c2ccco2)s1,45µM*,-15%,?,-4,-10%,11µM*
CCc1cccc(C)c1NC(=O)C(CC)n1ncn2c(cc3cc(C)ccc32)c1=O (stereo not drawn),·,13%,·,·,·,13%[59 µM]
C=CCn1c(C)cc(C(=O)COC(=O)c2cncc(Br)c2)c1C,·,4%,-4%,-3,-5%,3.2µM*
COc1ccc(N=C(C)C2=C(O)c3ccccc3C2=O)cc1,-12%,20%,-7%,1,0%,1%[59 µM]
Cc1ccc(CCC(=O)Nc2ccc(C#N)cc2)o1,-2%,-5%,1%,-103*,3%,40µM*
COc1ccc(C(=O)Nc2nnc(SCc3cc(=O)c4cccc(F)c4[nH]3)s2)cc1,·,-5%,·,·,·,-3%[59 µM]
NS(=O)(=O)c1ccc(CNC(=O)c2csc3c2CCCC3)cc1,3%,-8%,-25%,1,-1%,20µM*
CCCOc1ccc(C2/C(=C(/O)c3ccc(F)cc3)C(=O)C(=O)N2CCCN(C)C)cc1 (stereo not drawn),4%,-11%,-9%,-1,-2%,40µM*
Cc1ccc(NC(=O)Cn2c(=O)n(-c3ccc(Cl)c(Cl)c3)c(=O)c3c(C)c(C)sc32)c(C)c1,·,-19%,·,·,·,-14%[59 µM]
CCOc1ccc(N2CSC(=S)N(c3ccc(OCC)cc3)C2)cc1,35µM*,-3%,6%,2,-2%,-7%
O=C(NCc1ccc(F)cc1)c1ccc(CS(=O)(=O)c2ccc(Cl)cc2)o1,·,-3%,·,·,·,-1%[59 µM]
CCc1ccc2oc(C(=O)Nc3ccccc3OC)cc(=O)c2c1,·,9%,·,·,·,4%[59 µM]
O=C1/C(=C/c2ccc(F)cc2)SC(=S)N1CC(=O)N1CCCCC1c1cccnc1 (stereo not drawn),?,4%,-6%,-2,3%,40µM*
COc1cc(C2C(C(=O)c3cc4ccccc4o3)=C(O)C(=O)N2c2cc(C)on2)cc(OC)c1OC (stereo not drawn),-8%,15%,-11%,1,-3%,45µM*
CCCn1c(=N)c(C(=O)NC(C)c2ccccc2)cc2c(=O)n3ccccc3nc21 (stereo not drawn),·,-1%,·,·,·,-2%[59 µM]
CC1=NN(c2ccccc2)C(=O)/C1=C\c1cc(C)n(-c2ccccc2)c1C,9%,7%,4%,-1,1%,3.5µM*
COc1cc(NC(=O)CC2C(=O)N(c3cccc(C)c3)C(=O)N2Cc2ccco2)cc(OC)c1 (stereo not drawn),·,7%,·,·,·,?
CCOC(=O)c1sc(NC(=O)c2cc(-c3ccccc3)nc3ccccc23)c(C#N)c1C,40µM*,-19%,3µM*,-2,0%,-7%[0.0925 µM]
